Test results as given in PMC5540273 (PLoS ONE, 2017).

Test system: ACVR2A
Conditions: concentration: 1 μM, replicates: in singlicate; n = 1
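Note: KINOMEscan kinase panel screen.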

Structure (SMILES) | %Inh [%]
N#Cc1ccc(-c2cc(-c3c[nH]nc3-c3ccccn3)ccn2)cc1 [GW693028] | 0
O=C(Nc1n[nH]c2cc(-c3cccc(F)c3)ccc12)C1CC1 [SB-735464] | 32
COc1cc2c(cc1OC[C@@H](O)CO)ncc1c3ccc(C#N)cc3[nH]c21 | 0
CCCCCc1nc2c(N)ncnc2n1CCCCC [SKF-97255] | 0
Cc1cccc(Cn2ccn3c(=O)cc(N4CCOCC4)nc23)c1 [GSK2297542] | 0
CCn1cnc2c(N)ncnc21 [GW345098] | 0
Cn1ccc2ncnc(Oc3ccc(NC(=O)Nc4ccncc4)c(Cl)c3)c21 | 0
Cn1cc(-c2ccc3c(c2)CCN3C(=O)Cc2ccccc2Cl)c2c(N)ncnc21 [GSK2608885] | 0
Cl.Nc1ncnc2occ(-c3ccc(NC(=O)Nc4cc(C(F)(F)F)ccc4F)cc3)c12 [SB-707548] | 81
Cc1ccc(C(=O)NCC(N)=O)cc1-n1c(C)cc(OCc2ccc(F)cc2F)c(Br)c1=O | 0
NCC(NC(=O)c1cc(-c2cn[nH]c2)c(-c2ccnc3[nH]ccc23)s1)c1ccccc1.O=C(O)C(F)(F)F.O=C(O)C(F)(F)F (centres unmarked) [GSK1325775] | 15
CN(C(=O)c1ccc(-c2cc(-c3c[nH]nc3-c3ccccn3)ccn2)cc1)C1CCOCC1 [GW810083] | 0
Cc1nnc(-c2ccc(C)c(-c3ccc(C(=O)Nc4ccc(NS(C)(=O)=O)cc4)cc3)c2)o1 [GW702865] | 0
CN(C1=C(c2ccccc2)C(=O)NC1=O)c1ccccc1 [SB-334860] | 0
Cc1cccc(-c2nc(Nc3ccc4ncsc4c3)c3ccccc3n2)n1 [GW867588] | 0
NS(=O)(=O)CCc1cccc(Nc2nccc(-c3c(-c4cccc(NC(=O)c5c(F)cccc5F)c4)nn4ccccc34)n2)c1 [GSK336735] | 0
CNc1ncnc2[nH]ncc12 [SKF-18355] | 4
Cc1c2ccc(N(C)c3ccnc(Nc4cccc(S(N)(=O)=O)c4)n3)cc2nn1Cc1ccccc1.Cl.Cl [GW787226] | 0

Structure (SMILES) | %Inh [%]
COc1ccc(CNC(=O)NC2CCN(c3ccnc(Nc4ccc(OC)cc4)n3)C2)cc1 (centres unmarked) [GSK1379727] | 0
Cc1nnc(-c2ccc3occ(-c4ccc(C(C)O)cc4)c3c2)o1 (centres unmarked) | 9
Fc1ccc(-c2nn3c(OCC(F)(F)F)cccc3c2-c2ccncc2)cc1 [GW514784] | 0
O=C1Cc2cc(Nc3nc(NCc4cccc(S(=O)(=O)C(F)(F)F)c4)ncc3C(F)(F)F)ccc2N1 | 0
O=C(NCCNc1ccnc(Nc2ccc(F)cc2)n1)c1cc2ccccc2s1 [GSK1379874] | 0
Nc1nccc(-c2c(-c3ccc(F)cc3)ncn2C2CCN(CC(F)(F)F)CC2)n1 [SB-236560] | 0
Nc1nc(-c2ccc3c(N)n[nH]c3c2)cc(N2CCCC2)n1 [GSK2227430] | 0
O=c1cc(N2CCOCC2)nc2n(Cc3cccc(Cl)c3Cl)c(C3CC3)nn12 [GSK2358994] | 0
N#Cc1c(N2CCOCC2)sc(-c2ccn[nH]2)c1-c1ccc(Cl)cc1 | 0
NS(=O)(=O)c1cccc(-c2ccc3nccc(-c4cccc(S(N)(=O)=O)c4)c3c2)c1 [GW867253] | 0
O=c1cc(N2CCOCC2)nc2n(Cc3cccc(F)c3)ccn12 [GSK2297430] | 6
Cc1cccc(-c2nc(-c3ccc(S(C)(=O)=O)cc3)sc2-c2ccncc2)c1 | 0
COCCNC(=O)c1ccc(-c2cc(C(=O)NC3CC3)cc(F)c2C)cc1 [GW868318] | 12
Cc1cn2c(=O)cc(N3CCOCC3)nc2n1Cc1cccc(Cl)c1Cl [GSK2334006] | 8
COc1ccc(COc2cc(-n3cnc4ccccc43)sc2C(N)=O)cc1 [GSK1024304] | 0
CN1c2ccc(NCc3ccc(F)cc3)cc2-c2c(cnn2C)S1(=O)=O | 0
O=C(NOCC1CC1)c1ccc(F)c(F)c1Nc1ccc(I)cc1Cl | 0
